Reference: PubChem BioAssay AID624351 (Southern Research Specialized Biocontainment Screening …, 2012)
In all, about 2,400 compounds went through this assay and about 1,400 (58%) were called active. The set was probably picked from earlier hits. The list shows a part of the results. Unmarked numbers belong to inactive results.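 The calls were made as follows: active = inhibition of 30% or more at any tested dose; inconclusive = primary hits over the limit that were never retested; inactive = the rest.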

experiment: coupled detection enzyme interference, dose response, artefact control for MgcRacGAP inhibitor project, biochemical, coupled enzyme counter-screen (AID 624351); details: ADP Hunter coupled enzyme counter-screen, fluorescence, no MgcRacGAP; series mostly up to 80 µM; inhibition: at the top concentration;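 also: signal is the ADP detection kit reading of free GDP without any GAP enzyme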;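 as to inhibition: 0% = median positive control wells and 100% = median negative control wells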

SMILES | IC50 | inhibition
Cc1cc(O)ccc1N=Cc1c(C(F)(F)F)[nH][nH]c1=O | 32.8 µM (active) | –
c1csc(CNc2ccc3c(c2)OCCO3)c1 | 69.2 µM (active) | –
O=C(CNCc1ccco1)Nc1cccc(S(=O)(=O)N2CCCCC2)c1 | – | 15.6%
COc1cc(/C=N/NC(=O)CNC(=O)c2ccco2)ccc1O | 36.8 µM (active) | –
Cc1c(C(=O)N/N=C/c2ccc(O)cc2)sc(=S)n1C | – | 19.2%
COC(=O)c1cc(NCc2c(F)cccc2Cl)ccc1N1CCOCC1 | – | 19.7%
COc1cc(OC)cc(C(=O)N2CCN(Cc3ccccc3Br)CC2)c1 | – | 13.3%
Cc1ccccc1C1=C/C(=C(\SS/C(C(=O)c2ccc(OCC(=O)O)c(Cl)c2Cl)=C2\C=C(c3ccccc3C)SS2)C(=O)c2ccc(OCC(=O)O)c(Cl)c2Cl)SS1 | – | 7.13%
CN=c1scc(-c2ccco2)n1/N=C/c1ccc(O)c(O)c1 | 43.9 µM (active) | –
Cc1ccn2c(=S)[nH]nc2c1 | 46.7 µM (active) | –
Cc1ccccc1SCC(=O)OCC(=O)Nc1ccc(N(C)C)cc1 | 81.6 µM (active) | –
Oc1ccc2ccc(Cl)cc2c1 | 53.9 µM (active) | –
CC(=O)Nc1ccc(OC(=O)Cc2ccc(Cl)cc2)cc1 | – | 1.69%
CN(C)S(=O)(=O)c1cccc(NC(=O)CNCC2CCCCC2)c1 | – | 15%
COC1=C(Br)C(=O)c2nc(C)ccc2C1=O | – | -0.53%
Nc1ccccc1SSc1ccccc1N | – | -6.81%
COc1ccc(NC2CCCN(C(=O)c3ccccc3C(F)(F)F)C2)cc1 (stereo not given) | 76.2 µM (active) | –
COC(=O)CCNCCSc1nnc(-c2ccco2)n1Cc1ccccc1 | – | 19.6%
CN1C(=O)/C(=C/C=C2\SCCN2C)N(C)C1=S | 26.6 µM (active) | –
COC(=O)c1c(NC(=O)CCNCc2ccco2)sc2c1CCC2 | – | 18.9%
COc1ccc(CN2CCN(CCSc3ccc(C)cc3)CC2)c(OC)c1OC | – | 26.8%
O=c1c2c(nc3cc(-c4ccccc4)[nH]n13)CCS2 | – | -9.07%
O=S(=O)(/N=S1\CC=CCN1S(=O)(=O)c1ccccc1)c1ccccc1 (stereo not given) | – | 3.75%
Cc1ccc(S(=O)(=O)c2cc(Nc3ccccc3)ccc2O)cc1 | 68 µM (active) | –
CCOc1cc(/C=N/NC(=O)C(OC)c2ccccc2)ccc1O (stereo not given) | 58.2 µM (active) | –
NC(CSS(=O)(=O)O)=NCCC12CC3CC(CC(O)(C3)C1)C2 | – | 3.73%
CCOCCCNCC(=O)NCC1CCCCC1 | – | 19.1%

SMILES | IC50 | inhibition
CCN(Cc1ccccc1)c1ccc(/C=N/N2CCOCC2)cc1 | 57.8 µM (active) | –
Oc1ccc(-c2csc(Nc3cccnc3)n2)cc1 | 15.8 µM (active) | –
Cc1cnc(NC(=O)C(C)N2CCN(C)CC2)s1 (stereo not given) | – | 24.8%
O=C(O)c1cc(N2N=C(C(F)(F)F)/C(=C/C=C/c3ccco3)C2=O)ccc1Cl | – | 12.8%
COc1cc(C2C(=O)c3ccccc3C2=O)ccc1O | 20.4 µM (active) | –
Cc1nc(/N=C(\N)NC(=O)N2c3ccccc3Sc3ccccc32)nc2ccccc12 | – | 24.5%
CCc1cc(/C(Cc2csc(C)n2)=N/O)c(O)cc1O | 33.2 µM (active) | –
CCCCNc1cc(NC(C)=O)cc2cc(OC)c(OC)cc12 | 52.3 µM (active) | –
Cc1ccc(NC(=O)CN2CCN(C)CC2)cc1Br | – | 20.3%
O=C1SC(c2ccccc2)=C/C1=C\N1CCCCC1 | 51 µM (active) | –
CCC(C)n1c(=S)[nH]c2c(sc3ccc([N+](=O)[O-])cc32)c1=O (stereo not given) | 58.8 µM (active) | –
S=c1[nH]cc2cnccn12 | 72.1 µM (active) | –
CCOc1cc(-c2nc3ccccc3s2)ccc1O | 48.6 µM (active) | –
O=C(O)C1CCN(Cc2cnn(-c3ccccc3)c2-n2cccc2)CC1 | – | 2.8%
O=C(O)CN1C(=O)/C(=C/c2ccc(SCc3ccccc3)o2)SC1=S | – | -9.9%
CCc1ccc(CNc2ccc(N3CCN(C(C)=O)CC3)cc2)cc1 | 9.1 µM (active) | –
Nc1nc2cc(S(=O)(=O)NC3=NCCCCC3)ccc2s1 | – | 1.02%
N#Cc1c(Nc2ccc(Cl)cc2)s[nH]c1=O | – | 5.36%
COc1cc(/C=N/NC(=O)c2cccc(N3CCCC3=O)c2)ccc1O | 34.1 µM (active) | –
Nc1ccc(N2CCN(C(=O)c3cccs3)CC2)cc1 | 22.1 µM (active) | –
COc1cc(/C=C/C(=O)OCC(=O)c2ccc[nH]2)ccc1O | 25.9 µM (active) | –
COc1cccc(OCC(O)CN2CCN(C)CC2)c1 (stereo not given) | – | 25.3%
Cc1ccc(S(=O)(=O)N2CCN(C(=O)CN3CCN(c4ccc(O)cc4)CC3)CC2)cc1 | 34.6 µM (active) | –
Nc1ccc(C(=O)c2ccc3c(c2)OCCO3)cc1N | 24.2 µM (active) | –
COCCCNC(=S)N1CCN(Cc2ccc3c(c2)OCO3)CC1 | – | 12.6%
Cc1cc(C)cc(NC(=O)C(NCCN2CCOCC2)c2ccccc2)c1 (stereo not given) | – | 29.4%
COc1cc(/C=N/NC(=O)CCc2n[nH]c(=O)[nH]c2=O)ccc1O | 35.4 µM (active) | –

SMILES | IC50 | inhibition
COc1ccccc1N1CCN(/N=C/c2ccc(O)cc2O)CC1 | 70.9 µM (active) | –
O=c1[nH]c2ccccc2n2c(=S)[nH]nc12 | 78.8 µM (active) | –
COc1cc(C2NC(=O)C(C#N)=C(Nc3cccc(C)c3)S2)ccc1O (stereo not given) | – | 17.9%
COc1ccc(Br)cc1CN(C)CC(=O)NCCc1ccccc1 | – | 19.1%
CCN(CC)c1ccc(NC(=O)C2=CC=CN3CCS(=O)(=O)N=C23)cc1 | 74.2 µM (active) | –
CCOC(=O)C1(C)C=C(Nc2ccc(O)cc2)C(=O)N1c1ccc(O)cc1 (stereo not given) | 19.6 µM (active) | –
Cc1cc(NS(=O)(=O)c2ccc(Nc3nc(-c4ccc(O)cc4)cs3)cc2)no1 | 30.2 µM (active) | –
CCOc1cc(/C=N/NC(=O)Nc2ccccc2)ccc1O | 33 µM (active) | –
Nc1sc(-c2ccccc2)c(Cc2ccccc2)c1C(=O)O | 70.5 µM (active) | –
Nc1ccc2c(c1Br)Cc1ccccc1-2 | 59.2 µM (active) | –
CC1(C)CC(=O)C(C=Nc2ccc(N)cc2)=C(O)C1 | 82.4 µM (active) | –
CCOC(=O)c1sc2nc(CSc3ccccc3)nc(N3CCCN(C)CC3)c2c1C | – | 13.6%
COc1ccc(C)cc1NC(=O)C(NCC(O)c1ccccc1)c1ccccc1 (stereo not given) | – | 25.3%
Cc1cc(NC(=O)c2sc3ccccc3c2O)no1 | 74.8 µM (active) | –
Cc1cc(-c2n[nH]c(=S)n2/N=C/c2sccc2C)n[nH]1 | 62.4 µM (active) | –
COC(=O)c1[nH]c2ccc(Cl)cc2c1NC(=O)Oc1ccccc1 | 18.5 µM (active) | –
CN1C(=O)C2C(c3ccc(N(C)C)cc3)=NN(Cc3ccccc3)C2C1=O (stereo not given) | 46.5 µM (active) | –
Cc1cccc(N2CCC(N=CN(C)C)=N2)c1 | 27.8 µM (active) | –
COc1cccc2c1C(=O)c1c(O)c3c(c(O)c1C2=O)CC(O)(C(C)=NNC(=O)c1ccc(Cl)c(Cl)c1)CC3OC1CC(N)C(O)C(C)O1 (stereo not given) | – | 3.28%
Cc1cc(C)c(OCC(O)CN2CCN(C(=O)c3ccccc3)CC2)c(C)c1 (stereo not given) | – | 15.7%
O=C(N/N=C/c1ccc(O)c(O)c1)c1cccc(S(=O)(=O)N2CCCCC2)c1 | 72.8 µM (active) | –
O=C(CCC1CCCC1)N1CCN(C2CCCC2)CC1 | – | 18.7%
COc1ccc(NC2CCCN(C(=O)C3(C)CCCCC3)C2)cc1 (stereo not given) | 67.2 µM (active) | –
COc1cc(/C=C/C=C2/CC/C(=C/C=C/c3ccc(O)c(OC)c3)C2=O)ccc1O | – | -16.6%
COc1ccc(NC2CCCN(C(=O)c3ccc(C)c(N4CCNC4=O)c3)C2)cc1 (stereo not given) | – | 24.7%
COc1cc(/C=C/c2sc3ccccc3[n+]2CCCS(=O)(=O)[O-])ccc1O | 22.2 µM (active) | –
O=c1/c(=C/c2ccc(O)cc2)sc2n1CCCN=2 | 21.7 µM (active) | –

SMILES | IC50 | inhibition
CCOc1cc(/C=N/NC(=O)C(=O)N2CCCC2)ccc1O | 60.6 µM (active) | –
CCN(CC)S(=O)(=O)c1cccc(C(=O)N/N=C/c2ccc(OC)c(O)c2)c1 | 81.2 µM (active) | –
O=C(O)c1cccc(N2C(=O)/C(=C/c3ccc(SCc4ccc(Cl)cc4)o3)SC2=S)c1 | – | 1.08%
COc1cc2[nH]c(=S)nc(Nc3ccc(NC(C)=O)cc3)c2cc1OC | – | 4.2%
COc1cc(/C(C)=N/N2CCN(c3ccccc3OC)CC2)ccc1O | – | 25.9%
O=C(Nc1nc(-c2ccncc2)cs1)C1COc2ccccc2O1 (stereo not given) | – | -0.97%
CN(C)CCC(=O)N1C/C(=C/c2ccccc2)C(=O)/C(=C\c2ccccc2)C1 | – | 5.48%
CCCC(=Nc1ccc(N)cc1)C1=C(O)C(C(=O)OC)C(C)(C)CC1=O (stereo not given) | 14.8 µM (active) | –
C=CCc1cc(OC)ccc1OCCN1CC(C)OC(C)C1 (stereo not given) | – | 28.6%
O=C1/C(=C/c2ccccc2[N+](=O)[O-])COc2ccccc21 | – | 3.33%
COc1ccc2c(c1OC)C(=O)OC2CC(=O)c1ccc(O)c(O)c1 (stereo not given) | 58.7 µM (active) | –
CCOc1cc(CNc2ccc(N3CCCCC3)cc2)cc(Br)c1OCC(=O)NC(C)(C)C | 20.4 µM (active) | –
COc1ccc(OC(=O)COc2ccc(C)cc2)cc1 | – | 28.1%
O=C(CCc1ccc(O)c(O)c1)N/N=C/c1ccc2c(c1)OCO2 | – | 9.28%
N#CC1=C(S)N(c2ccc(F)cc2)C(c2cccs2)NC1=O (stereo not given) | – | 7.33%
COc1cc(/C=N/N2CCN(c3ccccc3OC)CC2)ccc1O | 36.5 µM (active) | –
Oc1ccc(Cc2ccccc2Cl)c(O)c1 | 60.2 µM (active) | –
CCOC(=O)c1[nH]c2ccc(F)cc2c1NC(=O)c1ccccc1C(=O)O | – | 25.5%
CCOc1cc(/C=N/Nc2ncc(C)c(=O)[nH]2)ccc1O | 38.9 µM (active) | –
CC1(C)OC(=O)C(=NNc2ccc(O)cc2)C(=O)O1 | 23.5 µM (active) | –
CN(C)/C=C1\NC(=S)N(c2ccccc2)C1=O | 71.9 µM (active) | –
CC1OC(CC(=O)O)CC2=C1C(=O)c1c(O)cccc1C2=O (stereo not given) | – | -0.48%
COc1cc(C(=S)NC2CCCCC2)ccc1O | 36.7 µM (active) | –
Nc1ccc2nc(-c3ccccc3)[nH]c2c1 | 31.9 µM (active) | –
